# NIH3T3 tox: Cytotoxic Profiling in NIH 3T3 Cell Line of Diverse Libraries Using Quantitative High-Throughput Screening; NIH 3T3 viability, CellTiter-Glo ATP luminescence, 48-72 h; Potency, µM (top dose mostly 96.7 µM), for inactives: at the highest dose activity change, negative = cytotoxicity, most hits filed as inhibitors; 94,000 compounds, 4.3% hits; further: nearly all actives have a fitted effect of over 55% in size
#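 First NIH 3T3 cells are plated at 400 cells/well; next compound is pinned in; then plates incubate 48 or 72 hr at 37 °C; finally CellTiter-Glo is added and luminescence read after 10 min.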
# hNpr1 antagonist: Natriuretic polypeptide receptor (hNpr1) antagonism - Primary qHTS; Atrial natriuretic peptide receptor 1 (Homo sapiens), P16066; HEK293 hNpr1 GloSensor cGMP, ANP-stimulated luminescence; Potency, µM (doses to about 46.3 µM), for inactives: top-dose activity change, negative = inhibition, actives largely listed as inhibitors; 76,000 compounds, 1.6% hits; calls by dose curve; further: nearly all actives have a fitted effect of over 60% in size
#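 Compound pre-incubated 30 min at room temperature on GloSensor-loaded HEK293 cells stably carrying hNpr1 and the pGS-40F cGMP biosensor. Stimulation uses hNppA at 0.1 nM final; luminescence is taken at baseline and 20 min post-agonist.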
# FLuc inh: Firefly luciferase inhibition profiling of diverse chemical library using quantitative high-throughput screening | purified P. pyralis luciferase, luminescence, biochemical | Luciferin 4-monooxygenase (Photinus pyralis), P08659 | Potency, µM (top dose mostly 115 µM), actives largely listed as inhibitors | 76,000 compounds, 2.5% hits; further: nearly all actives have a fitted effect of over 65% in size
#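 Purified 10nM P. pyralis luciferase with 10uM D-luciferin and 10uM ATP in 50mM Tris acetate pH 7.5, 10mM Mg acetate, 0.01% Tween-20, 0.05% BSA. qHTS titration; luminescence read by CCD imager.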
# HEK cytotox: Cytotoxic Profiling in HEK 293 Cell Line of Diverse Libraries Using Quantitative High-Throughput Screening; HEK 293 viability, ATP luminescence (CellTiter-Glo), 48-72 h; Potency, µM (doses to about 115 µM), inactives show at the highest dose activity change, negative = cytotoxicity, usual class: inhibitors; 94,000 compounds, 6.6% hits; AID 1345083, 2018; further: nearly all actives have a fitted effect of over 60% in size
#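 qHTS cytotoxicity; HEK 293, 250 cells/well; compound pinned; 48 or 72 hr, 37 degree Celsius, 5% CO2, 95% humidity; CellTiter-Glo, 10 min RT; luminescence (ATP).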
# * hit, by the source's call; i = inactive; ? = inconclusive; · = no result shown; ! = a repeat was not active; [ ] = remark or other dose. The list is not random: actives were taken first. Their share in the collection is about 11%. Unless noted, the call rests on the fitted dose curve; in most records, active means well fitted curve in the direction sought with a large enough effect; inconclusive means small, poorly fitted or top-dose-only effect, or another doubt; inactive means no such curve, though single readings can be large; an effect the other way counts as inactive or inconclusive. On the % scale 0 is the no-effect control and ±100 the full control effect; potency means the concentration at half of the fitted maximal effect.
SMILES,NIH3T3 tox,hNpr1 antagonist,FLuc inh,HEK cytotox
CCOC(=O)C1CCCN(C(=O)C2CCc3nnc(C4CCN([S+](C)(=O)[O-])CC4)n32)C1 (centres undefined),-15%,·,·,i
COc1ccccc1-c1nc(C(=O)NCCc2ccc(Cl)cc2)n2ccncc12,28µM*,·,·,?
N#Cc1cccc(CN2CC[C@H](c3nc4ccccc4[nH]3)C2)c1,56µM*,-23%[70.6 µM],i,50µM*
NC1CC(c2cc(N3CCC(OCc4ccccc4)CC3)ncn2)C1 (centres undefined),?,-1%,i,?
Cc1ccc(C(=O)Nc2ccc3c(N4CCOCC4)ncnc3c2)cc1F,11µM*,-11%,?,?
Cc1nccn1CCNC(=O)CCC[C@@H]1[C@H]2CCCN3CCC[C@@H](CN1Cc1ccccc1)[C@@H]23,-18%,1%,i,0%
O=C(c1ccccc1F)N1CCCC(C(=O)N2CCCC(c3nc4ncccc4[nH]3)C2)C1 (centres undefined),-15%,·,·,-19%
O=C(Nc1ccccc1)N1CCN(c2nccc(Nc3ccccc3F)n2)CC1,45µM*,·,·,?
O=C(O)c1ccc(-c2nc3ncccc3[nH]2)cc1,-10%[138 µM],8%[70.6 µM],i,-3%[172 µM]
O=C(NCc1ccccn1)c1cn2cc(-c3ccccc3)sc2n1,?,·,·,50µM*
O=C(NCc1ccncc1)[C@@H]1C[C@@H](c2ccc(F)cc2)N(Cc2ccccc2)C1,-16%[138 µM],2%[70.6 µM],i,?
O=C(Cc1ccc(F)cc1)Nc1ccc2ncnc(N3CCCCC3)c2c1,35µM*,-16%,i,?
Cc1cc(C)n(CCC(=O)NCC2CCN(c3cc(-c4ccc(Cl)cc4)[nH]n3)CC2)n1,32µM*,-20%,i,35µM*
O=C(NC1CCCc2c1[nH]c1ccccc21)c1cn(C2CC2)c(=O)c2ccccc12 (centres undefined),?,-10%,i,?
COCCN1CCCCCC(O)c2cc(C(=O)Nc3cc(C)ccc3OC)ccc21 (centres undefined),?,-2%,?,45µM*
COCCNC(=O)[C@H]1C[C@H](Oc2ccccc2)CN1Cc1ccc(OC(F)(F)F)cc1,?,3%,i,?
O=C(NCCCc1ccccc1)c1cn2cc(-c3ccc(F)cc3)sc2n1,20µM*,·,·,?
CCCC1=Nc2cc(C(=O)NCCc3ccc(C)cc3)ccc2Sc2ccc(C)cc21,?,-3%,i,?
COc1cccc(CCC(=O)N2CCC(Oc3ccc(-c4noc(C5CC5)n4)cc3)C2)c1 (centres undefined),?,?,i,?
CN(CC(=O)N1CCC(CCOc2ccccc2F)C1)S(=O)(=O)c1ccc2c(c1)oc(=O)n2C (centres undefined),?,-23%,i,40µM*
COc1cccc(-c2noc(NCc3cccc(Cl)c3)n2)c1OC,?,-5%,i,79µM*
CCOc1ccc(NC(=O)c2ccc3c(c2)N(C)C2CCCCN2C3=O)cc1 (centres undefined),?,-1%,?,?
COc1cccc(-c2cn3cc(C(=O)N4CCCCC4)nc3s2)c1,40µM*,·,·,?
Cc1ccc(NC(=O)c2ccc(N3CC4CC(C3)[C@H]3CCCC(=O)N3C4)nc2)c(C)c1 (some centres undefined),i,4%,i,0%
c1cnc2nc(-c3ccsc3)[nH]c2c1,?,3%[70.6 µM],?,126µM*!
SMILES,NIH3T3 tox,hNpr1 antagonist,FLuc inh,HEK cytotox
c1ccc(-c2nnc3ccc(Nc4ccc(N5CCOCC5)cc4)nn23)nc1,?,-5%[70.6 µM],?,63µM*
O=[S+]([O-])(c1cccc(C(F)(F)F)c1)N1CCN(Cc2ccccc2-c2cccnc2)CC1,35µM*,·,·,?
COCCC(=O)N1CC(Oc2ccc(-c3noc(-c4ccccc4)n3)cc2)C1,?,20µM*,13µM*,22µM*
COCCCn1c(=O)c(C(=O)N2CCN(C(=O)COC)CC2)nc2cccnc21,5%,·,·,i
O=[S+]([O-])(c1ccccc1)N1CCNc2cnc(Nc3cccc(F)c3)nc2C1,?,?,i,89µM*
Cc1noc(C2CC3(CCN(C(=O)c4cccs4)CC3)CN2C)n1 (centres undefined),-1%,0%,i,-12%
O=C(Nc1cc(F)cc(F)c1)c1cnc(-c2ccc(F)cc2)nc1-c1ccncc1,20µM*,?,?,22µM*
COc1ccc(-c2noc(Nc3cc(C)ccc3OC)n2)cc1,?,-6%,18µM*,?
O=C(CCc1ccccc1)N1CCC2(CC1)CC(CO)N(C(=O)c1ccccc1)C2 (centres undefined),-11%,·,·,0%
O=C1c2cc(N3CCOCC3)nc(-c3ccccc3)c2CN1Cc1ccccc1,32µM*,?,i,50µM*
CCOc1ccccc1NC(=O)N1CCC(Oc2ccccc2-c2nc(C)no2)C1 (centres undefined),-17%,-9%,i,2%
COc1ccccc1-c1cccc(CN2CCCC(C(=O)N3CCN(Cc4ccccc4)CC3)C2)c1 (centres undefined),35µM*,·,·,40µM*
Cc1ccccc1C(=O)NC1CCCN(c2ccc3nnc(C)n3n2)C1 (centres undefined),?,·,·,-14%[172 µM]
Cc1noc(C)c1-c1cc2c(cc(-c3ccccc3)n2C)c(Nc2ccncn2)n1,?,-17%[70.6 µM],i,32µM*
COc1ccc(Nc2cc3c(cn2)CN(CCc2ccccc2)CCN3)cc1,25µM*,-5%[70.6 µM],?,32µM*
COCc1ccc2c(c1)c(OC(C)(C)C(=O)NCC[S+](C)(=O)[O-])nn2Cc1ccccc1,35µM*,-1%,i,-26%
COC1CN(c2cccc(F)c2)C12CCN(C(=O)c1sc(C)nc1C)CC2 (centres undefined),-3%,-3%,i,?
CC(C)c1nc2c(c(-c3ccc(O)cc3)n1)CCN(Cc1ccccc1)CC2,?,16%,i,?
COc1ccc(C(=O)N2CCC(C(=O)N3CCC(c4nc5ncccc5[nH]4)CC3)C2)cc1 (centres undefined),3%,·,·,-1%
CC1(c2cccnc2)N(CC2CC2)C(=O)OC12CCN(C(=O)c1ccccc1)CC2 (centres undefined),?,-8%[70.6 µM],i,-2%[172 µM]
Cn1ccc2c(C(=O)NCCc3ccccn3)nc(-c3cccc(N4CCOCC4)c3)cc21,?,1%,i,?
O=C(OCc1ccccc1)N1CCOCC12CCN(Cc1ncccn1)CC2,?,1%[70.6 µM],i,-12%[172 µM]
CC1=C[C@@H](CN(C)C)[C@H](C(C)C)C[C@H]1Cc1nc2c(C)cccc2[nH]1,89µM*,4%[70.6 µM],i,100µM*
Cc1nn(-c2ccccc2)c2c1C(C)N(C1CN(C(=O)c3ccc(Cl)cc3)C1)C2=O (centres undefined),-12%,·,·,-27%
COc1ccccc1CNC[C@H]1Cn2cc(-c3ccc(C)cc3)nc2CO1,100µM*,0%[70.6 µM],?,100µM*

# Assay outcomes deposited in PubChem by National Center for Advancing Translational Sciences (NCATS).
